Measured values reported in publication PMC4336329 (PLoS ONE, 2015).
Screen size: about 310,000 compounds; about 2,200 (0.71%) showed an effect of 50% or more. The effect is printed as a negative number. The entries come from a sample that favours strong results as a whole.

biological target: human ether-à-go-go-related gene (hERG) potassium channel (human, UniProt Q12809); assay: primary screen, population patch clamp on CHO cells stably expressing hERG; higher = less effect of the substance
Sequence (Q12809 whole entry, looked up): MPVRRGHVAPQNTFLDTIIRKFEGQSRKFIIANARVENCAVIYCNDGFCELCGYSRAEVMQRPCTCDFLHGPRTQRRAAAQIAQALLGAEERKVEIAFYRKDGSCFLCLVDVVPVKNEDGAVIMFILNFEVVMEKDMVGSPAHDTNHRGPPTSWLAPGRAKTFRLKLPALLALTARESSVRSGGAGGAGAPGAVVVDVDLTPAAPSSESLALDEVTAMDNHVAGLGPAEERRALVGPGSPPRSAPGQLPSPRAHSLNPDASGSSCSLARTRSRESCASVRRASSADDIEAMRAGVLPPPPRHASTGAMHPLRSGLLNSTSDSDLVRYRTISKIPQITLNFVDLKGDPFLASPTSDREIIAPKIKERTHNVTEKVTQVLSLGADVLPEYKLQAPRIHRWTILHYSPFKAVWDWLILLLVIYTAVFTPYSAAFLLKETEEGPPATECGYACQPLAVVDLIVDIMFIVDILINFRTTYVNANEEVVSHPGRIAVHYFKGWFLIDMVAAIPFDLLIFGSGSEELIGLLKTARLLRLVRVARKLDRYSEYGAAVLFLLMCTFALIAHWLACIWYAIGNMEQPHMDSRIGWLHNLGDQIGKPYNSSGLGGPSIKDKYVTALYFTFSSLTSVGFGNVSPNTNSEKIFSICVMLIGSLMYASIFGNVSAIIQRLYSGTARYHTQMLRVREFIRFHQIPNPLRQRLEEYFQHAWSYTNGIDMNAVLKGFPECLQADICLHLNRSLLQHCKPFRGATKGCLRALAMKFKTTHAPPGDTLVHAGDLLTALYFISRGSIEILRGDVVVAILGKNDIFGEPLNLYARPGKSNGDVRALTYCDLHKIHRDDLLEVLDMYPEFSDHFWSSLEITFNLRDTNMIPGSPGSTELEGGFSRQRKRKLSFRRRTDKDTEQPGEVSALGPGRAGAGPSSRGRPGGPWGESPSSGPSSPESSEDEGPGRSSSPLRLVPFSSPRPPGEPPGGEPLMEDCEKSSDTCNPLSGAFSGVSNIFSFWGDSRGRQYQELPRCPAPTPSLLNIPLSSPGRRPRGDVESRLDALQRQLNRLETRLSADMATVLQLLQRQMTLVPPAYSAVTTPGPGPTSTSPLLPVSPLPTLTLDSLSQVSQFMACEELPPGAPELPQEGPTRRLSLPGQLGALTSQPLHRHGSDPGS

SMILES | hERG current change (%, negative = inhibition) at 1uM [%]
Clc1ccccc1OCCN1CCC(Cc2ccccc2)CC1.O=C(O)C(=O)O | 10.6
O=C1OCCC1Sc1nc2ccccc2c(=O)n1Cc1ccccc1 (stereo not shown) | -64.6
CCOC(=O)c1sc(NC(=O)CCN2CCN(C)CC2)c(C(=O)OCC)c1C | -15.3
O=C(CCS(=O)(=O)Cc1ccccc1)N1CCN(c2ccccc2)CC1 | -5.53
COc1ccc(N2CCN(c3ncnc4c3cnn4-c3ccc(C)cc3C)CC2)cc1 | 13.6
COc1ccc2nc(NC(=O)c3ccoc3C)sc2c1 | 17.6
CCN(CC(=O)NCc1cccs1)C(=O)c1ccc(-c2cccc(C(F)(F)F)c2)o1 | -57.4
O=C(O)C(=O)O.O=C(c1ccccc1)c1ccc(OCC(O)CNCc2ccc(F)cc2)cc1 (stereo not shown) | -0.143
COc1ccc(-n2c(-c3ccc(Br)cc3)c[n+]3c2SC(C)C3)cc1.[Br-] (stereo not shown) | -26
COc1ccccc1N1CCN(C(=O)Nc2ccc([N+](=O)[O-])cc2)CC1 | -10.6
CCOCCCn1c(=NC(=O)c2ccc(OC)c(OC)c2)c(C#N)cc2c(=O)n3cccc(C)c3nc21 | -11
Cc1ccc2oc(=O)c3cnn(CC(=O)N4CCCc5ccccc54)c3c2c1 | 4.39
CCOc1ccc(C(=O)c2cnc3ccccc3c2N2CCN(CC)CC2)cc1 | -43.9
O=C(CCCN1C(=O)C2CCCCN2C1=O)N1CCN(c2ccc([N+](=O)[O-])cc2)CC1 (stereo not shown) | -78.5
c1ccc(-c2nnc3sc(-c4cc5ccccc5o4)nn23)cc1 | 14.4
CCOC(=O)N1CCN(CC(=O)Nc2ccc(OC)cc2)CC1 | 9.1
COCC1CCCN(C(=O)c2ccc3oc(C(C)C)nc3c2)C1 (stereo not shown) | 9.33
COC(=O)c1[nH]c2ccc(Br)cc2c1NC(=O)CN1CCCc2ccccc21 | 8.7
O=C(NCC1CCCO1)c1ccc(S(=O)(=O)Nc2ccccc2F)cc1 (stereo not shown) | 7.53
Cc1sc2nc(C(C)C)nc(SCC(=O)N3CCN(C(=O)c4ccco4)CC3)c2c1C | -41.5
N=c1c(C(=O)NC2CCCCC2)cc2c(=O)n3ccccc3nc2n1Cc1ccco1 | -59.1
Fc1ccc(OCCOCCN2CCNCC2)cc1.O=C(O)C(=O)O | 10.4
